From PubChem BioAssay (NCATS) come the findings set out here.

Test [1] deals with Estrogen receptor (Homo sapiens) (UniProt P03372). As to the kind of experiment: qHTS assay for small molecule antagonists of estrogen receptor alpha signaling (AID 588513; active means well fitted curve in the direction sought with a large enough effect in the signal ratio, with a control signal flat, not every such curve was filed as active; the % refers to the signal ratio; further: on the % scale 0 is the no-effect control and ±100 the full control effect). The essentials:
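Fluorescence from CCF4 substrate after 2 h at room temperature gave reporter activity; cells had been exposed to compound and 0.5nM 17-beta-estradiol for 18 h at 37 C. Hill-equation fitting yielded IC50 and maximal response.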

Test [2] shares this target. As to the kind of experiment: qHTS assay for small molecule agonists of estrogen receptor alpha signaling (AID 588514; calls by dose curve;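 further: 0% = vehicle only and 100% = reference agonist; nearly all actives have a fitted effect of over 70% in size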). In short, it runs like this:
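EC50 and efficacy came from Hill fits of beta-lactamase reporter signal (CCF4 dye, 2 h at room temperature) scaled between DMSO and 20 nM 17-beta-estradiol. Agonist mode: HEK293 ER-alpha-UAS-bla cells in charcoal/dextran-stripped serum medium, 18 h compound exposure at 37 C.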
In general terms: In qHTS, concentration-response curves come from the screen itself.

The target of test [3] is Glucocorticoid receptor (Homo sapiens) (UniProt P04150). Kind of test: qHTS assay for small molecule agonists of glucocorticoid receptor signaling (AID 588532; active means well fitted curve in the direction sought with a large enough effect in the signal ratio, with a control signal flat; the % refers to the signal ratio;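 further: 100% = dexamethasone at 0.1 µM and 0% = DMSO only wells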). As to conditions: HeLa MMTV-bla, beta-lactamase ratio, agonist, 18 h; stronger effect = higher value; percent of dexamethasone control, DMSO zero. The essentials:
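MMTV-bla HeLa, beta-lactamase reporter; medium with 1% charcoal/dextran-stripped FBS; cpds up to 92 uM, 18 h, 37 C; CCF4 readout 460/530 nm; Hill fit → EC50, efficacy vs 0.1 uM dexamethasone = 100%.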

Test [4] concerns the target Peroxisome proliferator-activated receptor gamma (Homo sapiens) (UniProt P37231). Kind of test: qHTS assay for small molecule agonists of peroxisome proliferator-activated receptor gamma signaling (AID 588536; active means well fitted curve in the direction sought with a large enough effect in the signal ratio, with a control signal flat, not every such curve was filed as active; the % refers to the signal ratio;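 further: 0% = DMSO basal wells and 100% = rosiglitazone at 2 µM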). The essentials:
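Compound treatment: 16 h, 37 C, HEK293 GeneBLAzer cells. Detection: CCF4, 2 h RT. Values: Hill-fit EC50, efficacy as % of 2 uM rosiglitazone.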

Test [5] can be described thus: qHTS assay for small molecule agonists of retinoid X receptor alpha signaling (AID 588544). As to conditions: HEK293T RXRa-UAS-bla, beta-lactamase reporter, 18 h; 530 nm emission.
For test [6], the target named is Thyroid hormone receptor beta (Homo sapiens) (UniProt P10828). As to the kind of experiment: qHTS assay for small molecule agonists of thyroid hormone receptor beta signaling (AID 588545; calls by dose curve). The essentials: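 Cells (2500/well) were seeded, incubated 4 hrs at 37 C, dosed with a compound series, incubated 18 hrs, loaded with CCF4 dye for 2 hrs at RT, then read for fluorescence. Data were scaled between DMSO (0%) and 10 nM T3 (100%).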
Chain of Thyroid hormone receptor beta (Homo sapiens) (P10828 whole entry, looked up): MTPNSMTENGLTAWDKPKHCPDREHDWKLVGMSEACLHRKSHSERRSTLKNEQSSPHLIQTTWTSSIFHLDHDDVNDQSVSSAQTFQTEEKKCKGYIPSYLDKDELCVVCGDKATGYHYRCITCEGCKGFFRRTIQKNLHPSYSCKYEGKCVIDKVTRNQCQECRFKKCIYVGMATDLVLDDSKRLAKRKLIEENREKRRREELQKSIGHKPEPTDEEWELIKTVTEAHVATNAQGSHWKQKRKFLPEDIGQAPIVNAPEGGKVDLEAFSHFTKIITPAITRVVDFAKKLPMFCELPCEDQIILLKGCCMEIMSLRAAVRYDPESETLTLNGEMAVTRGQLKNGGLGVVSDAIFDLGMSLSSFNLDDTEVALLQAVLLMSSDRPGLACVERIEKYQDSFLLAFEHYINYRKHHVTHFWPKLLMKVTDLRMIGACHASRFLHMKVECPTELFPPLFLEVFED

Test [7] is described as follows: qHTS assay for small molecule antagonists of retinoid X receptor alpha signaling (AID 588546; active means well fitted inhibition curve with a large enough effect in the signal ratio, with a control signal flat, not every such curve was filed as active; the % refers to the signal ratio;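 further: cells stimulated with 9-cis-retinoic acid as agonist; on the % scale 0 is the no-effect control and ±100 the full control effect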). As to conditions: HEK293T RXRa-UAS-bla, beta-lactamase ratio, antagonist mode; measured here: W530 green channel, cytotoxicity proxy. The essentials: (§1)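 Beta-lactamase reporter inhibition, read as CCF4 fluorescence ratio (ex 405, em 460/530 nm) after 2 h at RT. HEK293T UAS-bla cells, 2500/well, were stimulated with 9-cis-RA at 500 or 100 nM final alongside test compound for 18 h at 37 C.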

Test [8] concerns the target Retinoic acid receptor RXR-alpha (Homo sapiens) (UniProt P19793). The test is described as above. As to conditions: HEK293T RXRa-UAS-bla, beta-lactamase ratio, antagonist mode. In short, it runs like this: as §1
The target of test [9] is Thyroid hormone receptor beta (Homo sapiens) (UniProt P10828). Kind of test: qHTS assay for small molecule antagonists of thyroid hormone receptor beta signaling (AID 588547; active means well fitted inhibition curve with a large enough effect in the signal ratio, with a control signal flat, not every such curve was filed as active; the % refers to the signal ratio;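 further: cells stimulated with 0.4 nM T3 agonist during compound exposure; series mostly up to about 77 µM; on the % scale 0 is the no-effect control and ±100 the full control effect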). As to conditions: TR-UAS-bla HEK293, beta-lactamase ratio, antagonist mode, 18 h. The essentials:
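TR-UAS-bla GripTite HEK293 cells in 2% charcoal/dextran FBS medium were preincubated 4 h at 37 C, given compound (0.59 nM to 92 uM) plus 0.4 nM T3 (final) for 18 h, then CCF4 for 2 h at RT; Hill fit gave IC50.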

Test [10] can be described thus: qHTS assay for small molecule activators of the p53 signaling pathway (AID 651743; active means well fitted activation curve with a large enough effect in the signal ratio, not every such curve was filed as active; the % refers to the signal ratio; further: series mostly up to about 92 µM; % of control where 0% means no effect). As to conditions: HCT-116 p53RE-bla, beta-lactamase FRET ratio, 16 h; activation: stronger effect = higher value. In short, it runs like this:
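Agonist-mode quantitative HTS in HCT-116 cells carrying a p53-response-element beta-lactamase reporter; 16 h compound treatment at 37 C, then FRET substrate loading for 2 h at room temperature and fluorescence read.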

Test [11] can be described thus: qHTS assay for environmental chemicals that activate the Aryl hydrocarbon Receptor (AhR) signaling pathway (AID 651777). Further: nearly all actives have a fitted effect of over 15% in size. Further: potency means the concentration at half of the fitted maximal effect. On activation: % of control where 0% means no effect. As to conditions: 1A2-DRE human hepatoma cells, luciferase, 24 h; activation: stronger effect = higher value. In short, it runs like this: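 Stable CYP1A2 promoter/DRE-luciferase human hepatoma line treated 24 hr; One-Glo luminescence, 30 min RT.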
The target in test [12] is Peroxisome proliferator-activated receptor alpha (Homo sapiens) (UniProt Q07869). As to the kind of experiment: qHTS assay for small molecule agonists of the peroxisome proliferator-activated receptor alpha (PPARalpha) signaling pathway (AID 651778). Further: % of control where 0% means no effect. As to conditions: PathHunter PPARalpha complementation, chemiluminescence, 6 h; max response: stronger effect = higher value. In short, it runs like this:
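Cells plated at 2,000/well and held overnight at 37 C, 5% CO2, then compound added by pin tool for 6 hr; after PathHunter detection reagent and 60 min at room temperature, chemiluminescence from enzyme complementation was read.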

Test [13] in a line: qHTS assay for small molecule agonists of the antioxidant response element (ARE) signaling pathway measured by Nrf2-dependant transcriptional activity (AID 720636; active means well fitted curve in the direction sought with a large enough effect in the repeat runs; an effect the other way counts as inactive or inconclusive; further: potency means the concentration at half of the fitted maximal effect;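 on activation: HepG2 cells with an ARE-driven luciferase reporter; % of control where 0% means no effect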). The essentials: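 Reporter gene assay, HepG2 ARE-luc: 16 hr compound, 37 C, 5% CO2; read-out luciferase luminescence.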
Test [14] can be described thus: qHTS assay for small molecule agonists of the antioxidant response element (ARE) signaling pathway measured by Nrf2-dependant transcriptional activity - cell viability counter screen (AID 720653; active means well fitted curve in the direction sought with a large enough effect in the repeat runs; an effect the other way counts as inactive or inconclusive; further: on the % scale 0 is the no-effect control and ±100 the full control effect). As to conditions: ARE-bla HepG2 viability, CellTiter-Glo ATP luminescence, 16 h; max response: stronger effect = lower value. In short, it runs like this: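 ARE-bla HepG2 cells (2,000/well) rested 5 hrs at 37C/5% CO2, then exposed to compounds in DMSO for 16 hrs. Viability was read in the same wells as intracellular ATP by luminescence, 30 min at room temperature after reagent addition.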

Test [15] is described as follows: qHTS assay for cell viability of HEK293 cells (AID 743288). Further: on the % scale 0 is the no-effect control and ±100 the full control effect; nearly all actives have a fitted effect of over 50% in size. As to conditions: ATP luminescence (CellTiter-Glo), 18 h; max response: stronger effect = lower value. In short, it runs like this: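 Viable-cell counts were inferred from luciferase-based ATP content in HEK293 cells seeded at 2,000/well, pre-incubated ≥5 h, then dosed with DMSO-solubilised compounds for 18 h at 37 C.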

Test [16] can be described thus: qHTS assay for cell viability of the p53RE-bla HCT-116 cell line (AID 743292). Further: on the % scale 0 is the no-effect control and ±100 the full control effect; nearly all actives have a fitted effect of over 55% in size. In short, it runs like this:
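Readout: CellTiter-Glo luminescence after 30 min RT. Treatment: compounds in DMSO, 16 h, 37 C. Cells: CellSensor p53RE-bla HCT-116, 4,000/well, preincubated 5 h.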

For test [17], the target named is Nuclear receptor subfamily 1 group I member 2 (Rattus norvegicus) (UniProt Q9R1A7). Kind of test: qHTS assay for small molecule activators of the rat pregnane X receptor (rPXR) signaling pathway (AID 651751; call rule not given here; further: 0% is about no effect). As to conditions: rPXR reporter cells, luciferase (One-Glo), 24 h.
Chain of Nuclear receptor subfamily 1 group I member 2 (Rattus norvegicus) (Q9R1A7 whole entry, looked up): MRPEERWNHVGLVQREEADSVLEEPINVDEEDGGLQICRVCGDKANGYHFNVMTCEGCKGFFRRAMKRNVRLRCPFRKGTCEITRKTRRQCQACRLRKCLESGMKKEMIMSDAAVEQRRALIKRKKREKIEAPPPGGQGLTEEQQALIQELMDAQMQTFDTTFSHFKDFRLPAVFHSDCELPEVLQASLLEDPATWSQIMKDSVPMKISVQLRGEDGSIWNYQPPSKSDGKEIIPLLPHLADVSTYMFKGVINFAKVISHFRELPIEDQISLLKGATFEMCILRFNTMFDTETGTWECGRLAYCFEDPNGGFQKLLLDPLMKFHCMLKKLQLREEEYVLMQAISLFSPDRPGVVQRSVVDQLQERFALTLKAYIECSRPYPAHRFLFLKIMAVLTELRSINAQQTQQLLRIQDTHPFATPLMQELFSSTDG
The nature of test [18]: qHTS assay for small molecule activators of the human pregnane X receptor (PXR) signaling pathway (AID 720659; call rule not given here; further: 0% is about no effect).
Test [19] can be described thus: qHTS assay for small molecule antagonists of peroxisome proliferator-activated receptor delta signaling (AID 588535; active means well fitted inhibition curve with a large enough effect in the signal ratio, with a control signal flat, not every such curve was filed as active; the % refers to the signal ratio;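 on max response: cells co-treated with a PPAR-delta agonist as stimulator during compound exposure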). As to conditions: HEK293T PPARd-UAS-bla, beta-lactamase FRET ratio, 18 h; 460 nm channel. The essentials: (§2)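 Inhibition of PPAR-delta response element-driven beta-lactamase expression is measured in HEK293T cells exposed to a compound titration series for 18 hrs at 37 C. Half-maximal inhibition comes from Hill equation fitting.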

Test [20] addresses Peroxisome proliferator-activated receptor delta (Homo sapiens) (UniProt Q03181). The test is described as above. In short, it runs like this: as §2

The structures appear in SMILES notation. Records with an inconclusive call do not appear. Calls of active or inactive are those of the source. Unless noted, the call rests on the fitted dose curve; in most records, active means well fitted curve in the direction sought with a large enough effect; inconclusive means small, poorly fitted or top-dose-only effect, or another doubt; inactive means no such curve, though single readings can be large; an effect the other way counts as inactive or inconclusive.

Chain of Retinoic acid receptor RXR-alpha (Homo sapiens) (P19793 whole entry, looked up): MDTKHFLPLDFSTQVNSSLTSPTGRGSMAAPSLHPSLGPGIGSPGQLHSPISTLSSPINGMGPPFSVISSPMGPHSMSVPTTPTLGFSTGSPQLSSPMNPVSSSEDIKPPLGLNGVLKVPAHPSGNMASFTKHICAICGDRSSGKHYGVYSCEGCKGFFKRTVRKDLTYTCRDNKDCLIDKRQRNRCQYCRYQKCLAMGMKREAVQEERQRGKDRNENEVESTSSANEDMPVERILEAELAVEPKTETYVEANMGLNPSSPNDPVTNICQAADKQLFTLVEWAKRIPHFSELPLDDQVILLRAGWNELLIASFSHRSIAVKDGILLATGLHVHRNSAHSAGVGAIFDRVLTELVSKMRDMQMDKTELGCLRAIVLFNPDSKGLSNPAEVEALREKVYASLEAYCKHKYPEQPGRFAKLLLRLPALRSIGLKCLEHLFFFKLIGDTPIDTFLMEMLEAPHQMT
Chain of Estrogen receptor (Homo sapiens) (P03372 whole entry, looked up): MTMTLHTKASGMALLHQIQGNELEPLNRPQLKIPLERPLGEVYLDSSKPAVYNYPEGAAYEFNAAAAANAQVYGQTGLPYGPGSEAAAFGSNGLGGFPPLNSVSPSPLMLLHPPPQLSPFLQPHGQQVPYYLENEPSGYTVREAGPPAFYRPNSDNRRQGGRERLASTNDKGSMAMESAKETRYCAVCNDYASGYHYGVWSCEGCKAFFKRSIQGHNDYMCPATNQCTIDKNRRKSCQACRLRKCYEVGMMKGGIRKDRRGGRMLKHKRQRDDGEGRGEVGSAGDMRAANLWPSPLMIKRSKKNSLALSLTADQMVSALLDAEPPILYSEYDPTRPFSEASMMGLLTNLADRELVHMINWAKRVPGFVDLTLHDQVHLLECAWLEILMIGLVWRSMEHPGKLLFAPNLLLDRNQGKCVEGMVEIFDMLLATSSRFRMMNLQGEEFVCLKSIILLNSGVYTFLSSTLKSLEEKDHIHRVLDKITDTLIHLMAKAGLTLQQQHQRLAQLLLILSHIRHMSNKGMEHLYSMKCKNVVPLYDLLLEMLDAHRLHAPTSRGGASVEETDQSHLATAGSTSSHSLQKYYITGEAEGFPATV
Chain of Peroxisome proliferator-activated receptor alpha (Homo sapiens) (Q07869 whole entry, looked up): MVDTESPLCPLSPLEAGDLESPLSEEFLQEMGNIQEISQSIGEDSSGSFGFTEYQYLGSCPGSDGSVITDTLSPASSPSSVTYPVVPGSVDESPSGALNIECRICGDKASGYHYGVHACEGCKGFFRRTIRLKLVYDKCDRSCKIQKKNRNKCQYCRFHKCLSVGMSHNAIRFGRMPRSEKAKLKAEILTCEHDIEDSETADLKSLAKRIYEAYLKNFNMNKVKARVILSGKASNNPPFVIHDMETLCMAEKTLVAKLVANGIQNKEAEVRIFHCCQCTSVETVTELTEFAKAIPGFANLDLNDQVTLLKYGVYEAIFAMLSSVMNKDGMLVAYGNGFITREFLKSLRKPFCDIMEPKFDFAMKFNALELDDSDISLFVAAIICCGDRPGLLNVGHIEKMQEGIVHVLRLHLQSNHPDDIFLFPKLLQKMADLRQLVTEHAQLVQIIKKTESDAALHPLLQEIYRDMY
Chain of Peroxisome proliferator-activated receptor delta (Homo sapiens) (Q03181 whole entry, looked up): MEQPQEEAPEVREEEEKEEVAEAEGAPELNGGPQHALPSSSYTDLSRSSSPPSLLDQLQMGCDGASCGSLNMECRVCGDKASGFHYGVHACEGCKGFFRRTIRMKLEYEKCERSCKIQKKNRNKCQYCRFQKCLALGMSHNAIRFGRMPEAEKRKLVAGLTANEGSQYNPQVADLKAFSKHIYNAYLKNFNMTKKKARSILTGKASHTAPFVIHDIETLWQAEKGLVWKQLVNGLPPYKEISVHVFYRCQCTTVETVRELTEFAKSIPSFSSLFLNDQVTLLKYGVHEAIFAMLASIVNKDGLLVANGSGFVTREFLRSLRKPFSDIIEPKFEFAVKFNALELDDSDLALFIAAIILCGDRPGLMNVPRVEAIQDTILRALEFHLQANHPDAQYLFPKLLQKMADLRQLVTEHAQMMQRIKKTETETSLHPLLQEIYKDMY
Chain of Glucocorticoid receptor (Homo sapiens) (P04150 whole entry, looked up): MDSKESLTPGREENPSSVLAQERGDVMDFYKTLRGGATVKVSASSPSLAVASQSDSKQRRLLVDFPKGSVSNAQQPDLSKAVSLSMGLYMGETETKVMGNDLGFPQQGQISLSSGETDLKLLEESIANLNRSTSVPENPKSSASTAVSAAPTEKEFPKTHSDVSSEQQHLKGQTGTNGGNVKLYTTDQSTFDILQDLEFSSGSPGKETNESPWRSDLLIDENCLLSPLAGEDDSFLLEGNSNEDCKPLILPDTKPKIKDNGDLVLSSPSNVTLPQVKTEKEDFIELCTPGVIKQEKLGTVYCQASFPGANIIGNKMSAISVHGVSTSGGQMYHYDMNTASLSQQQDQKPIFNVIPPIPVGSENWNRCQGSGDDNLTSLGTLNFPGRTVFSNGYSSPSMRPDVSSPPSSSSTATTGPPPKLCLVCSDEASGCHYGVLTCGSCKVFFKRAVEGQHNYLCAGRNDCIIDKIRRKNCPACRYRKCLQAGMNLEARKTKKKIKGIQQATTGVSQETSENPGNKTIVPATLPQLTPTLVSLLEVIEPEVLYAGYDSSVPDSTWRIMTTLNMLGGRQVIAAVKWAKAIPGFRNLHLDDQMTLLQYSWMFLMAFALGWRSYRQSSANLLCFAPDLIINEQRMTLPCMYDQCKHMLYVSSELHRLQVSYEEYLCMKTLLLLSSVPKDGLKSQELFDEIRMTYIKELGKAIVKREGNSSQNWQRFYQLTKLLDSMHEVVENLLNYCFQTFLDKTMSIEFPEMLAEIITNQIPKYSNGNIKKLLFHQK
Chain of Peroxisome proliferator-activated receptor gamma (Homo sapiens) (P37231 whole entry, looked up): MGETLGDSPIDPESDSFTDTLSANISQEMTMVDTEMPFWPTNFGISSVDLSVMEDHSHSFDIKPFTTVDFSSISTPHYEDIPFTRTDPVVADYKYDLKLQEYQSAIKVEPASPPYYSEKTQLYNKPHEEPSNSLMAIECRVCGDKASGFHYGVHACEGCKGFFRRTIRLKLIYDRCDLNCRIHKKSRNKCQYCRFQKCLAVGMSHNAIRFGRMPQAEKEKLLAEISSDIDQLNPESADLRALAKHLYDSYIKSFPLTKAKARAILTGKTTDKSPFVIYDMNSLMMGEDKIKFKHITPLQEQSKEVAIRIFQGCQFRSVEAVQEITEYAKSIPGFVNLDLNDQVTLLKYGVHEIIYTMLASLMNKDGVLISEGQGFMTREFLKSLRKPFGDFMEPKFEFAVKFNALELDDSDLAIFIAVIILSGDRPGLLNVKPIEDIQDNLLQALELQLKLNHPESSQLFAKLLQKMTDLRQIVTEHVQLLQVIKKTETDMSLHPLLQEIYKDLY

Take `CC1(C)CC(NCCCCCCNC2CC(C)(C)NC(C)(C)C2)CC(C)(C)N1`: the Potency entry in test [1], in test [2], in test [6], in test [13] and in test [16] was “inactive” in each case. For the same compound, the activation in test [3] is -7.91% (inactive); in test [10], -1.03% (inactive); in test [11], 0.472% (inactive). Besides, the result in test [4] and in test [18] was inactive. The max response in test [5] is -2.83%; in [7], -10.1%; in test [8], 2.64% (inactive); in test [12] it was -0.876% (inactive); in [14], -7.27% (inactive); in test [15], -6.6% (inactive). In addition, the max response in test [17] was 1.41% (inactive). For the same compound, in test [9], the activity change % (negative = inhibition) was -26.6% (inactive).
For `O=C(c1ccc(Cl)cc1)c1ccc(Cl)cc1`, the Potency entry in test [1], in test [2], in test [20], in test [6], in test [13] and in test [16] was “inactive” throughout. In addition, the max response was 24.6% in test [19]; 6.29% in test [5]; -11.4% in test [7]; 7.91% (inactive) in test [8]; -1.26% (inactive) in [12]; -5.32% (inactive) in [14]. Moreover, the values for the max response in test [15] and in [17] were -7.2% (inactive) and 0.85% (inactive), respectively. Also, the outcome in test [4] and in test [18] was inactive. Besides, the activation in [10] is 1.92% (inactive); in test [11], -0.153% (inactive).
With `COC(=O)c1cccc(C)c1S(=O)(=O)NC(=O)Nc1nc(OCC(F)(F)F)nc(N(C)C)n1`, the Potency result in test [1], in test [2], in test [20], in test [6], in [13] and in test [16] was “inactive” throughout. For the same compound, the results for the activation in [3] and in [11] were -2.8% (inactive) and 2.46% (inactive), respectively. Moreover, the max response in test [19] was 78.8%; in test [7] it was -7.48%; in [8], -20.9% (inactive); in test [12], -1.42% (inactive); in [14], -9.65% (inactive); in [15], -5.64% (inactive). In addition, the max response in [17] was -6.52% (inactive). The result in test [4] and in test [18] was inactive. Moreover, the activity change % (negative = inhibition) in test [9] was 11.3% (inactive).
Turning to `O=c1[nH]c(=O)c2[nH]cnc2[nH]1`, the Potency entry in test [1], in test [2], in test [20], in [13] and in test [16] was “inactive” in each case. The activation in test [3] is 3.26% (inactive); in test [10], 4.14% (inactive); in test [11] it was 0.87% (inactive). In addition, the max response in test [19] was -11.9%; in test [5] it was -13.2%; in [7], -4.54%; in test [8], -1.52% (inactive); in test [12], -2.27% (inactive); in test [14], 0.287% (inactive). The max response in test [15] is -12.8% (inactive); in [17], 0.842% (inactive). The result in [4] and in test [18] was inactive. The activity change % (negative = inhibition) in test [9] was 11.6% (inactive).
As to `Cc1ccc(N=Nc2c(O)ccc3ccccc23)c(C)c1`, the Potency result in test [1], in test [2], in [20], in [6] and in test [16] was “inactive” in each case. The activation in test [3] is -16.9% (inactive). For the same compound, the max response in test [19] was 9.29%; in [7], -15.2%; in [8], -32% (inactive); in [12], 0.784% (inactive); in test [14] it was -17.4% (inactive); in [15] it was -21.3% (inactive). Further, in test [17], the max response is 13.1% (inactive). Further, the compound was called inactive in [4]. Moreover, the activity change % (negative = inhibition) in test [9] is 9.11% (inactive). In addition, the values for the Potency in [11] and in test [13] were 31.6 µM (active) and 10.9 µM (active), respectively.
Consider `CS/C(=N\O)C(=O)N(C)C`, for which the Potency result in test [1], in test [2], in [20], in test [13] and in test [16] was “inactive” in each case. Moreover, the activation in [3] was 1.45% (inactive); in test [10], -0.3% (inactive); in test [11], -0.34% (inactive). For the same compound, the max response is 31.5% in test [19]; 6.39% in test [5]; 0.656% in test [7]; -15.6% (inactive) in [8]; -5.16% (inactive) in [14]; -6.73% (inactive) in [15]. Moreover, the max response in test [17] is -0.0731% (inactive). For the same compound, the result in [4] and in test [18] was inactive. Besides, the activity change % (negative = inhibition) in test [9] was -12.9% (inactive).
